TTR transcr act: increases transthyretin transcription | activation, % at 16.7 µM | hit rate 1.3% among 92,000 | AID 1117267 | SH-SY5Y TTR promoter Gaussia luciferase, luminescence; 100% = recombinant luciferase protein wells;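 active means activation above the mean of all tested compounds plus 3 SD, cut at about 9.5% in these data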;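 further: cells exposed to compounds for one day before reading; 0% = median of all test compound wells on the plate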
HuH7 TTR inh: decreases TTR transcription in HuH7 cells in activator counter-screen; shares compounds with TTR transcr act; HuH7 TTR promoter-Gaussia luciferase reporter, luminescence; inhibition, % at 16.7 µM; hit rate 4% among 1,100; AID 1117279;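 active means average inhibition above the solvent-only control wells' mean plus 3 SD, cut at about 15% in these data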;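 further: 0% = cells with DMSO only and 100% = cells with inhibitor control FD; inhibitors lower well luminescence so higher value means more inhibition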
TTR up confirm: human TTR transcription activation, confirmation; activation, % at 16.7 µM; shares compounds with TTR transcr act; AID 1117280; SHSY5Y TTR promoter Gaussia luciferase, luminescence; 100% = purified Lucia enzyme wells, no cells; 1,100 tested, under 10 active;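 active means mean activation above a set limit taken from the earlier primary screen, cut at about 11% in these data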;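 further: 0% = DMSO-treated cells and 100% = recombinant Lucia luciferase without cells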
* hit, by the source's call. Shown is part of a subset that was picked to be rich in hits.

Screening COc1ccc(-c2nnc(SCc3nc4ccccc4s3)n2C(C)C)cc1 returned TTR transcr act -1.
For O=C(NCCc1ccccc1)C1CCCN(S(=O)(=O)c2cccc3nonc23)C1 (centres undefined) the results were TTR transcr act 10.0*, HuH7 TTR inh -5 and TTR up confirm 2.
O=C(OCc1cn(Cc2cccc(F)c2)nn1)N1CCOCC1 was read as TTR transcr act 5.
Screening CCC1(CC)C(=O)Nc2ccccc21 returned TTR transcr act 6.
Screening CCCc1c(O)nc(SC2CC(=O)N(c3ccc(C)c(Cl)c3)C2=O)[nH]c1=O (centres undefined) returned TTR transcr act 12*, HuH7 TTR inh -6 and TTR up confirm 0.
`COc1cccc(C(O)c2nccn2Cc2ccccc2)c1OC` (centres undefined) gave TTR transcr act 1.
`COC(=O)c1ccc2nc(C3CCCCC3)c(Cc3ccccc3)n2c1` gave TTR transcr act 14*, HuH7 TTR inh 14 and TTR up confirm -1.
Cn1c(SCc2nc3ccccc3s2)nnc1-c1cccs1 was read as TTR transcr act -4.
For Cc1cc(C(=O)C(C)Sc2cccc[n+]2[O-])c(C)n1-c1ccc(Cl)cc1 (centres undefined) the results were TTR transcr act -2.
`CC1CC(C)CN(S(=O)(=O)c2cccc3nsnc23)C1` (centres undefined) gave TTR transcr act -1.
Screening COc1ccc(-n2c(SCC(=O)Nc3cc(C)on3)nc3c([nH]c4ccccc43)c2=O)cc1 returned TTR transcr act -1.
Screening CCOC(=O)[C@@]12CCC3=C1N(CCC3)C(=O)[C@H](CC(=O)NCc1cccc(C(F)(F)F)c1)C2 returned TTR transcr act 0.
Screening O=C(N/C(=C/c1ccccc1Cl)C(=O)N1CCCCC1)c1ccco1 returned TTR transcr act 4.
Screening CCOC(=O)C(Cc1ccccc1)P(=O)(OCC)OCC (centres undefined) returned TTR transcr act 1.
For N#Cc1ccc(Cn2ccc3ccc(-c4ccc5ccn(Cc6ccccc6)c5c4)cc32)cc1 the results were TTR transcr act 0.
`CCCCOc1ccc(C(=O)n2ccc3ccc(-c4ccc5ccn(Cc6cccc(C(=O)OC)c6)c5c4)cc32)cc1` gave TTR transcr act 0.
Screening CC(C)(C)C1=Nn2c(nnc2C2CCCCC2)SC1 returned TTR transcr act 2.
`COC(=O)[C@]12C[C@H](CC(=O)NCCCCc3ccccc3)C(=O)N(Cc3ccc4c(c3)OCO4)C1=C[C@H](C(C)C)O[C@@H]2C1CC1` gave TTR transcr act 0.
Screening CC(=O)Nc1ccc2nc(CN3CCN(CC=C(C)C)C(CCO)C3)ccc2c1 (centres undefined) returned TTR transcr act 67*, HuH7 TTR inh -6 and TTR up confirm 1.
For O=C(Cn1cnc2c(nnn2Cc2ccc(F)cc2)c1=O)NCc1ccc(F)cc1 the results were TTR transcr act 1.
Screening Cc1ccc(N(CCC#N)C(=O)COC(=O)C2CCN(S(=O)(=O)c3ccc4c(c3)OCCO4)CC2)cc1 returned TTR transcr act -2.
CCCCOCCCNC(=O)C[C@H]1C[C@@]2(C(=O)OC)C(=C[C@H](C(C)C)O[C@@H]2C2CC2)N(Cc2ccc(Cl)cc2Cl)C1=O was read as TTR transcr act 0.
Screening COC(=O)Cn1cnc2ccccc2c1=O returned TTR transcr act 1.
For CCOc1ccc(-n2c(SCC(=O)Nc3cc(C)on3)nc3c([nH]c4ccccc43)c2=O)cc1 the results were TTR transcr act -1.
`Cc1ccc(CN2CC=CS2(=O)=O)cc1` gave TTR transcr act 0.
O=C(Nc1nc2c(Br)cccc2s1)c1ccc2c(c1)OCCO2 was read as TTR transcr act -3.
`CC(O)(c1ccc(F)c(F)c1)c1nc(-c2cccc(C(=O)O)c2)cs1` (centres undefined) gave TTR transcr act 13*, HuH7 TTR inh -35 and TTR up confirm -1.
`Cc1cccc(Cn2cc(COC(=O)N(C)Cc3ccccc3)nn2)c1` gave TTR transcr act -2.
Screening O=C(Cn1cnc2ccccc2c1=O)NCCC(=O)N1CCN(Cc2ccccc2)CC1 returned TTR transcr act -2.
COc1cc(NS(=O)(=O)c2ccc(NC(=S)NC(C)=O)cc2)nc(OC)n1 was read as TTR transcr act 17*, HuH7 TTR inh -20 and TTR up confirm -1.
`O=C(OCC#CCSc1nnc(-c2cccc3ccccc23)o1)C1CCCC1` gave TTR transcr act 2.
For c1ccc(-c2nnc(-c3ccccn3)c(-c3ccccn3)n2)nc1 the results were TTR transcr act -1.
Screening O=C(OCC#CCSc1nnc(-c2cccs2)o1)c1ccc(F)cc1 returned TTR transcr act 0.
Screening O=C(C(c1ccccc1)c1ccccc1)N1CCN(CCN2C(=O)c3cccc4cccc(c34)C2=O)CC1 returned TTR transcr act 0.
For CCCCCn1c(=O)c(Cc2ccccc2)c(O)c2ccccc21 the results were TTR transcr act -2.
N#CC1=C(N)NC(=S)C(C(N)=O)C1c1ccccc1F (centres undefined) was read as TTR transcr act 12*, HuH7 TTR inh -25 and TTR up confirm 0.
Screening O=C(CCCCC(=O)OCC1CCCO1)OCC1CCCO1 (centres undefined) returned TTR transcr act 2.
For O=C(/C=C\N1CCOCC1)c1ccc(Br)cc1 the results were TTR transcr act 12*, HuH7 TTR inh -7 and TTR up confirm 1.
COc1cc2c(cc1OC)C(c1ccccc1Cl)N(C)CC2 (centres undefined) was read as TTR transcr act -1.
For COc1cccc(CN2CCN(S(=O)(=O)c3ccccc3)CC2)c1OC the results were TTR transcr act 8.
For CCCOc1ccc(C(=O)OCC(=O)c2c(N)n(C)c(=O)n(C)c2=O)cc1OC the results were TTR transcr act 0.
COc1ccc2nc3c(c(-c4ccccc4)c2c1)CCC3 was read as TTR transcr act -4.
CC1=C(C(=O)OC(C)C)C(c2cccs2)N2C(=O)CCSC2=N1 (centres undefined) was read as TTR transcr act -2.
`COC(=O)c1ccc(CN2CC3CC(c4ccccc4)N4CCCC34C2=O)cc1` (centres undefined) gave TTR transcr act 1.
For O=C(O)CSCC(=O)Nc1cccc2ccccc12 the results were TTR transcr act 10.0*, HuH7 TTR inh -6 and TTR up confirm 0.
COC(=O)c1ccc2nc(-c3ccc(F)cc3)c(Cc3ccccc3)n2c1 was read as TTR transcr act -2.
Screening COc1cccc(CSc2nc3cc4c(cc3cc2C)OCCO4)c1 returned TTR transcr act 18*, HuH7 TTR inh -11 and TTR up confirm 0.
For O=C1c2ccccc2C(=O)N1CCc1nc(-c2ccccn2)no1 the results were TTR transcr act 0.
For CCN(CC)CCNS(=O)(=O)c1ccc2[nH]cc(C(=O)O)c(=O)c2c1 the results were TTR transcr act 0.
